Assay [1] in a line: qHTS assay for small molecules that induce genotoxicity in human embryonic kidney cells expressing luciferase-tagged ATAD5 (AID 651632). Further: nearly all actives have a fitted effect of over 15% in size. An outline of the steps:
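HEK293T cells carrying luciferase-tagged ATAD5 were given compound or DMSO vehicle and incubated 16 hr at 37C, 5% CO2. Luciferase activity was read after 30 min at room temperature with Amplite; a rise signals genotoxic stress.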
Background: In qHTS, concentration-response curves come from the screen itself.

The nature of assay [2]: qHTS assay for small molecule agonists of the p53 signaling pathway - cell viability (AID 651633; calls by dose curve; further: nearly all actives have a fitted effect of over 30% in size; further: potency means the concentration at half of the fitted maximal effect). An outline of the steps: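 Viability counter-read: CellTiter-Glo luminescence (30 min, room temperature) in the same p53RE-bla plates. These plates had been exposed to compounds for 16 h at 37 C.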
The nature of assay [3]: qHTS assay for small molecules that induce genotoxicity in human embryonic kidney cells expressing luciferase-tagged ATAD5 - cell viability (AID 651634; calls by dose curve; further: nearly all actives have a fitted effect of over 25% in size; further: potency means the concentration at half of the fitted maximal effect). An outline of the steps: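 HEK293T cells carrying luciferase-tagged ATAD5, 2,000 cells/well, exposed to compound for 15.5 hr at 37C. Viability read as live-cell protease activity by CellTiter-Fluor fluorescence after 30 min at 37C.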

A short description of assay [4]: qHTS assay for small molecule disruptors of the mitochondrial membrane potential - cell viability (AID 720634; calls by dose curve;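 further: human HepG2 liver cancer cells; series mostly up to about 83 µM; nearly all actives have a fitted effect of over 20% in size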). Summed up:
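HepG2 cells, 2,000 per well, attached overnight, then treated 1 hr at 37 C, 5% CO2. Viability read as ATP by CellTiter-Glo luminescence after 30 min at room temperature. Read in the same wells as the m-MPI membrane-potential dye assay.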

Assay [5] in a line: qHTS assay to test for compound auto fluorescence at 590 nm (red) in HepG2 cells (AID 720674). Further: potency means the concentration at half of the fitted maximal effect. Summed up: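 1 hr compound incubation on HepG2 cells, 37 C, 5% CO2; plate read ex 540 nm / em 590 nm; intensities reported as Rose Bengal sodium equivalents.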
Assay [6] is described as follows: qHTS assay to test for compound auto fluorescence at 535 nm (green) in HepG2 cells (AID 720675). Further: potency means the concentration at half of the fitted maximal effect.
Assay [7] in a line: qHTS assay to test for compound auto fluorescence at 590 nm (red) in HEK293 cells (AID 720679). Further: potency means the concentration at half of the fitted maximal effect. Summed up:
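HEK293 cells (2,000/well, 10% dialyzed FBS) attached 4-5 hr, then dosed with compound or DMSO and incubated overnight at 37C, 5% CO2. Red fluorescence read at 540/590 nm, Rose Bengal sodium as reference fluorophore.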

A short description of assay [8]: qHTS assay to test for compound auto fluorescence at 535 nm (green) in HEK293 cells (AID 720680).
The nature of assay [9]: qHTS assay to test for compound auto fluorescence at 460 nm (blue) in HEK293 cell free culture (AID 720681). An outline of the steps:
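Blue fluorescence (Ex 405/Em 460 nm, triamterene-equivalent) was read immediately after pin transfer of compound or DMSO into medium (DMEM, 10% FBS) without cells.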

Assay [10] in a line: qHTS assay to test for compound auto fluorescence at 535 nm (green) in HEK293 cell free culture (AID 720682). Summed up:
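Fluorescein serves as the green reference fluorophore; each compound's intrinsic emission at 535 nm (excitation 485 nm) is reported as an equivalent amount of that dye, measured in serum-containing DMEM without cells.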

Assay [11] can be described thus: qHTS assay to test for compound auto fluorescence at 590 nm (red) in HEK293 cell free culture (AID 720683). Further: potency means the concentration at half of the fitted maximal effect. An outline of the steps: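 Red-channel autofluorescence of compounds in culture medium (DMEM, 10% FBS), no cells, measured at 540/590 nm. Rose Bengal sodium is the reference fluorophore for equivalence.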
The nature of assay [12]: qHTS assay to test for compound auto fluorescence at 590 nm (red) in HepG2 cell free culture (AID 720684). Further: potency means the concentration at half of the fitted maximal effect. An outline of the steps: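 Plate contents were MEM with 10% FBS plus test compound or DMSO, no cells. Fluorescence was recorded with 540 nm excitation and 590 nm emission.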
Assay [13] in a line: qHTS assay to test for compound auto fluorescence at 460 nm (blue) in HepG2 cell free culture (AID 720685). An outline of the steps:
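Compound (23 nL) or DMSO pinned into cell-free MEM with 10% FBS; blue fluorescence read at 405/460 nm excitation/emission, expressed as auto-fluorescence equivalency to triamterene.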

A short description of assay [14]: qHTS assay to test for compound auto fluorescence at 535 nm (green) in HepG2 cell free culture (AID 720686). Further: potency means the concentration at half of the fitted maximal effect.
A short description of assay [15]: qHTS assay to test for compound auto fluorescence at 460 nm (blue) in HepG2 cells (AID 720687). An outline of the steps: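 Blue-channel autofluorescence (Ex/Em 405/460 nm, triamterene-equivalent) was measured after 1 hr compound exposure at 37 C, 5% CO2. Cells were HepG2, plated overnight at 37 C in MEM plus 10% FBS.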
Assay [16] deals with Glucocorticoid receptor (Homo sapiens) (UniProt P04150). The assay is described as follows: qHTS assay to identify small molecule agonists of the glucocorticoid receptor (GR) signaling pathway (AID 720691; active means well fitted activation curve with a large enough effect in the signal ratio in the repeat runs, not every such curve was filed as active; the % refers to the signal ratio). An outline of the steps:
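GR-bla HeLa cells carrying a GRE-driven beta-lactamase reporter, exposed to compounds for 18 h at 37 C. Reporter activation read as fluorescence after 2 h with LiveBLAzer B/G FRET substrate at room temperature.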

For assay [17] the target is unchanged. The assay is described as follows: qHTS assay to identify small molecule antagonists of the glucocorticoid receptor (GR) signaling pathway (AID 720692; active means well fitted inhibition curve with a large enough effect in the signal ratio in the repeat runs, not every such curve was filed as active; the % refers to the signal ratio; further: potency means the concentration at half of the fitted maximal effect). An outline of the steps: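 GR-bla HeLa cells carrying a GRE-driven beta-lactamase reporter received compound after 4 h plating, then dexamethasone (5 nM final). After 18 h at 37C, the FRET substrate was loaded for 2 h at room temperature and fluorescence read.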

The nature of assay [18]: qHTS assay for small molecule disruptors of the mitochondrial membrane potential (AID 720635). Further: potency means the concentration at half of the fitted maximal effect. Summed up:
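Mitochondrial membrane potential tracked with Mito-MPS dye, red aggregates (ex 540/em 590 nm) against green monomers (ex 490/em 535 nm). Compound treatment 1 hr at 37C, dye 30 min in HepG2.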

Assay [19] in a line: qHTS assay to test for compound auto fluorescence at 460 nm (blue) in HEK293 cells (AID 720678). An outline of the steps: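 HEK293 cells (2,000/well, medium with 10% dialyzed FBS) attached 4-5 hr, then exposed to compound overnight at 37C, 5% CO2. Blue fluorescence read at 405/460 nm, with triamterene as reference fluorophore.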

Values joined by “and” are separate entries in the source; they are usually repeats but may differ in a detail not shown here. Identical values can stand only once. Inconclusive results are not listed. Some structures have more than one record in an assay (separate samples or runs), and their calls can disagree. Active and inactive are the calls of the source. Unless noted, the call rests on the fitted dose curve; in most records, active means well fitted curve in the direction sought with a large enough effect in the repeat runs; inconclusive means weak or mixed curves; inactive means no such curve, though single readings can be large; an effect the other way counts as inactive or inconclusive.

The text below walks through data of PubChem BioAssay (Tox21).
Tags describe the fitted curve by direction and shape or compound fluorescence and quenching.

Chain of Glucocorticoid receptor (Homo sapiens) (P04150 whole entry, looked up): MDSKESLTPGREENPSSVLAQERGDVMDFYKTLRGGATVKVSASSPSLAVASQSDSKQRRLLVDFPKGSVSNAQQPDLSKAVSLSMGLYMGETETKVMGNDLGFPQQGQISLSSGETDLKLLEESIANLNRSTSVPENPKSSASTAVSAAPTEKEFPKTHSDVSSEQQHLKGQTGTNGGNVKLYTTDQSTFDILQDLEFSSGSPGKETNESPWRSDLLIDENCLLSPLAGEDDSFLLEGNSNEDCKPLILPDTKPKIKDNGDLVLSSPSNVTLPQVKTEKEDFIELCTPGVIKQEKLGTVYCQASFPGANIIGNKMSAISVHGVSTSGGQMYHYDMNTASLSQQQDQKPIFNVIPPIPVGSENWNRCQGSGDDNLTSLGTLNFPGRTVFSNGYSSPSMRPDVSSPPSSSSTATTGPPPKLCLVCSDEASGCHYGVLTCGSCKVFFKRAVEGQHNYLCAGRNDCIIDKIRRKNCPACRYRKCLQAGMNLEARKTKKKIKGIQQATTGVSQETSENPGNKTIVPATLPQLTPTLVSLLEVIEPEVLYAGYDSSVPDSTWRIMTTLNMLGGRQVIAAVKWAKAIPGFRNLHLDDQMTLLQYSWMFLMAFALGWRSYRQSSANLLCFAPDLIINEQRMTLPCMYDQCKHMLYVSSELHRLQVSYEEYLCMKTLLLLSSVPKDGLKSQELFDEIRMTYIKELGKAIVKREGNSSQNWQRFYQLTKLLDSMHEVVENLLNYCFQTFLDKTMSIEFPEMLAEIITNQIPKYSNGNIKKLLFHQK

For the compound `O=C1OC2(c3cc(Br)c(O)c(Br)c3Oc3c2cc(Br)c(O)c3Br)c2c(Cl)c(Cl)c(Cl)c(Cl)c21`, the Potency entry in assay [1], in assay [4], in [8], in [10] and in [16] was “inactive” in each case. Also, the Potency in [2] is 54.5 µM (active); in assay [3], 9.7 µM (active) and 37.1 µM (active); in assay [5], 1.41 µM (active) and 7.94 µM (active); in [6], 17.8 µM (active); in assay [7], 2.51 µM [fluorescent] (active) and 14.1 µM [fluorescent] (active); in assay [11] it was 2 µM [fluorescent] (active) and 14.1 µM [fluorescent] (active). For the same compound, the Potency in assay [12] is 1.78 µM [fluorescent] (active) and 10 µM [fluorescent] (active); in [14] it was 28.2 µM [fluorescent] (active); in assay [17] it was 49.1 µM (active) and inactive. Further, the outcome in [9], in [13] and in assay [15] was inactive.

Take `CCCCCCCCCC(=O)OC`: the Potency entry in assay [1], in [2], in assay [4], in assay [18], in assay [5] and in assay [6] was “inactive” each time. Also, the Potency result in [7], in assay [8], in assay [10], in assay [11], in assay [12] and in assay [14] was “inactive” each time. Also, the compound was classed as inactive in assay [19], in [9], in [13] and in [15].

As to `COc1ccccc1/C=C/C=O`, the Potency result in [1], in assay [2], in assay [3], in assay [4], in assay [18] and in [5] was “inactive” each time. Moreover, the Potency entry in assay [6], in assay [7], in assay [8], in [10], in assay [11] and in [12] was “inactive” each time. In addition, the Potency entry in assay [14], in assay [16] and in assay [17] was “inactive” in each case. The compound was called inactive in assay [19], in assay [9] and in assay [13].

On to `O=C(COc1ccc(Cl)cc1)N1CCN(Cc2ccc3c(c2)OCO3)CC1`, for which the Potency result in [1], in assay [2], in [3], in assay [4], in assay [18] and in assay [5] was “inactive” in each case. The Potency result in [6], in assay [7], in assay [8], in [10], in assay [11] and in assay [12] was “inactive” throughout. Further, in [14], the Potency entry is “inactive”. Also, the compound was classed as inactive in [9], in [13] and in assay [15].

In the case of `COC(=O)Nc1nc2ccc(S(=O)c3ccccc3)cc2[nH]1` (configuration not stated), the Potency entry in assay [1], in assay [2], in [4], in [18], in assay [5] and in assay [6] was “inactive” throughout. Further, the Potency entry in assay [7], in assay [8], in assay [11], in assay [12], in [14] and in assay [16] was “inactive” throughout. Further, the Potency entry in assay [17] is “inactive”. Also, the outcome in assay [19], in [9] and in assay [13] was inactive.

For the compound `O=C(O)c1ccccc1Nc1cccc(C(F)(F)F)c1`, the Potency result in assay [1], in assay [3], in assay [4], in assay [5], in [6] and in [7] was “inactive” each time. Moreover, the Potency entry in [8], in assay [11], in assay [12] and in assay [14] was “inactive” throughout. Also, the Potency in assay [18] was 26.6 µM (active) and 43.3 µM (active); in [17], 49 µM (active). For the same compound, the compound was called inactive in assay [19], in assay [9] and in assay [13].

Consider `O=P(O)(O)O`, for which the Potency result in [4], in assay [18], in assay [5], in [6], in assay [7] and in [8] was “inactive” in each case. Also, the Potency entry in assay [11], in [12], in assay [14], in assay [16] and in [17] was “inactive” each time. Besides, the outcome in [19], in [9] and in assay [13] was inactive.
